A selection: hits, their analogues and other compounds. The true share with any hit is near 2.4%.
Pol eta inh-1: DNA polymerase eta (human) inhibition; Q9Y253; recombinant Pol eta, fluorescent DNA replication assay; Potency, µM (titrated, usually from 114 µM), usual class: inhibitors; 390,000 compounds, 1.2% hits; AID 588591
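Fluorescent replication assay: 50 nM final substrate added after a 15 min room-temperature compound preincubation with 10 nM enzyme. Signal taken at 0 min and again at 10 min.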
TDP1 inh: inhibitors of human tyrosyl-DNA phosphodiesterase TDP1 | Potency, µM (series often up to 130 µM), hits mostly inhibitors | recombinant TDP1, AlphaScreen DNA substrate cleavage | AID 485290 | 350,000 compounds, 0.28% hits | Q9NUW8; also: nearly all actives have a fitted effect of over 40% in size
Target sequence (Q9NUW8 whole entry, looked up): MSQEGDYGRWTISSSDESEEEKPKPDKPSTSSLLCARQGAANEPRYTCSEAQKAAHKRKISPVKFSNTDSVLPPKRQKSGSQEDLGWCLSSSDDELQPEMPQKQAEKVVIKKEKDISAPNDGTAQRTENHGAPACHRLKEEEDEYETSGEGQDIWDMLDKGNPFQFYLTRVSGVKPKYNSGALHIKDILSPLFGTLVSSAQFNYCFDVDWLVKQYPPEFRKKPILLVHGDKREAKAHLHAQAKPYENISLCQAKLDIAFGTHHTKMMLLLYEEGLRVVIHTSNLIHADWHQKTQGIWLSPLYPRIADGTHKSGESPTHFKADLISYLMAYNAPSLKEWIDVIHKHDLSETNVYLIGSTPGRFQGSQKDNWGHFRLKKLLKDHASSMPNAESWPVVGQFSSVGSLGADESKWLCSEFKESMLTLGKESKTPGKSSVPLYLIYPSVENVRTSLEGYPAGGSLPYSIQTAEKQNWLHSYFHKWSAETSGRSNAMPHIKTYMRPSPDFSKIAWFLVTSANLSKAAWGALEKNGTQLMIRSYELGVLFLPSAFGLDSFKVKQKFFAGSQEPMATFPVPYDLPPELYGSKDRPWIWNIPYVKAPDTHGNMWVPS
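Tdp1 1 nM final; 15 min RT w/ cpd; substrate 15 nM, 5 min; beads 10 ug/ml, 10 min; AlphaScreen read. Neg ctrl: no enzyme.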
Pol kappa inh-1: DNA polymerase kappa (human) inhibition | Potency, µM (doses to about 107 µM), hits mostly inhibitors | 400,000 compounds, 0.53% hits | purified Pol kappa, fluorescent DNA synthesis assay, 10 min | Q9UBT6
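10 nM Pol kappa preincubated 15 min at room temperature with compounds, then reaction started with substrate at 50 nM final. Fluorescence read kinetically at 0 and 10 min; buffer-only wells served as negative control.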
Pol beta inh: inhibitors of human DNA polymerase beta; P06746; Pol beta primer extension/strand displacement, fluorescence kinetic; Potency, µM (titrated, usually from 114 µM), hits mostly inhibitors; AID 485314; 340,000 compounds, 1.3% hits
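Enzyme-only controls used 10 nM Pol beta; buffer lacking enzyme served as negative control. Compound preincubated 15 min, then 50 nM substrate added; 0 and 10 min reads at room temperature.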
Pol iota inh: blocks human DNA polymerase iota activity | Q9UNA4 | Pol iota fluorescent replication assay, 10 min | Potency, µM (titrated, usually from 115 µM), hits mostly inhibitors | 390,000 compounds, 1% hits
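Fluorescent replication assay read twice, at 0 min and 10 min after adding 50 nM (final) substrate. Enzyme (10 nM) and compounds were first incubated 15 min at room temperature; enzyme-free buffer wells were negative controls.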
PGK validate: blocks T. brucei phosphoglycerate kinase; shares compounds with Pol kappa inh-1; TbPGK coupled GAPDH assay, Kinase-Glo luminescence; Potency, µM (highest dose often 57.5 µM), actives largely listed as inhibitors; 500 compounds, 79% hits; AID 686980; also: nearly all actives have a fitted effect of over 65% in size
Pol iota confirm: Confirm cherry-picked inhibitors of human polymerase iota; shares compounds with Pol kappa inh-1; 1,500 compounds, 77% hits; Potency, µM, usual class: inhibitors; AID 720496; Pol iota primer extension, TAMRA/BHQ fluorescence
GALK inh confirm: galactokinase (human) inhibition, confirmation; shares compounds with Pol eta inh-1; purified GALK, Kinase-Glo ATP depletion luminescence; Potency, µM (highest dose often 115 µM), hits mostly inhibitors; 150 compounds, 70% hits; AID 2015
Redox cycling: redox cycling activity in phenol red-HRP assay; Phenol red-HRP H2O2 redox cycling, absorbance 600 nm; 150 compounds, 40% hits; shares compounds with Pol eta inh-1; Potency, µM (doses to about 115 µM), actives largely listed as inhibitors
HEK293 viability: reduces HEK-293 cell viability in GALK counter-screen. HEK-293 viability, ATP luminescence (CellTiter-Glo), 24/48 h. shares compounds with Pol eta inh-1. AID 2547. Potency, µM (series often up to 46.1 µM), usual class: inhibitors. 170 compounds, 10% hits
Pol kappa inh-2: Pol kappa (human) inhibition, cherry-pick confirmation; shares compounds with Pol eta inh-1; purified Pol-kappa, fluorescent strand-displacement substrate; Potency, µM, hits mostly inhibitors; 920 compounds, 76% hits; AID 720501
Pol eta inh-2: Pol eta (human) inhibition, cherry-pick confirmation. shares compounds with Pol eta inh-1. Pol eta primer extension, TAMRA/BHQ fluorescence, 10 min. Potency, µM, usual class: inhibitors. 2,600 compounds, 64% hits
Of the large screens only hits and unclear results are named; the others gave an inactive call (follow-up assays come after a bar, where shown). Calls follow the shape of the dose curve; as a rule, active = well fitted curve in the direction sought with a large enough effect; inconclusive = small, poorly fitted or top-dose-only effect, or another doubt; inactive = no such curve, though single readings can be large; an effect the other way counts as inactive or inconclusive.

COc1ccc2c(c1)c(=O)oc1cc(OCC(=O)NC3CC3)ccc12	Pol eta inh-1 inconclusive, Pol beta inh inconclusive (no result: TDP1 inh)
Cc1ccc(SC2=C(N(C)C)C(=O)c3ccccc3C2=O)cc1	Pol eta inh-1 8.9µM, Pol iota inh 20µM (no result: TDP1 inh, Pol beta inh) | Pol iota confirm inconclusive | Pol eta inh-2 76
Cc1cn2c(=O)c(S(=O)(=O)N3CCN(c4cc(Cl)ccc4C)CC3)c(C)nc2s1	none
O=C(Cn1c(=O)n(Cc2ccco2)c(=O)c2c3c(sc21)CCCC3)Nc1ccccc1	Pol iota inh inconclusive
COc1ccccc1N(CC(=O)NCc1ccco1)S(=O)(=O)c1ccc(C)cc1	Pol eta inh-1 10µM, Pol kappa inh-1 32µM, Pol beta inh 11µM, Pol iota inh 5.6µM (no result: TDP1 inh) | PGK validate 16µM | Pol iota confirm 21 | Pol kappa inh-2 11 | Pol eta inh-2 27
COc1ccc2c(c1)C(=O)[C@H](O)[C@@H](c1ccc(OC)c(Br)c1)O2	none
CCOc1ccc(NC(=O)CN(C)C(=O)c2cc3c(s2)CCC3)cc1OCC	Pol eta inh-1 3.5µM (no result: TDP1 inh, Pol kappa inh-1, Pol beta inh, Pol iota inh) | Pol iota confirm 17 | Pol kappa inh-2 19 | Pol eta inh-2 34
CN(c1ccccc1)c1ccc(/C=C(/CCC(=O)O)c2nc3ccccc3s2)cc1[N+](=O)[O-]	Pol eta inh-1 20µM, Pol kappa inh-1 31.6µM, Pol iota inh 17.8µM (no result: TDP1 inh, Pol beta inh) | Pol iota confirm 47.4 | Pol eta inh-2 67.5
CCS(=O)(=O)N1CC(=O)N(c2ccc(Cl)cc2C)C(C)(C(=O)NC2CCCCCC2)C1 (stereo not drawn)	none
COc1ccc(CNC(=O)CSc2ncc(S(=O)(=O)c3ccc(Br)cc3)c(=O)[nH]2)cc1	none
CCCCCCCC1=Cc2ccc(F)cc2C(C(C(C)=O)C(=O)OC)N1C(=O)OC (stereo not drawn)	none (no result: Pol eta inh-1, Pol kappa inh-1, Pol beta inh, Pol iota inh)
Cc1ccc(NC(=S)N2CCN(CCN3C(=O)c4cccc5cccc(c45)C3=O)CC2)cc1	Pol eta inh-1 inconclusive | PGK validate inactive
Cc1cc(C(F)F)nn1CC(=O)NC1C(=O)N2C(C(=O)O)=C(CSc3nnnn3C)CSC12 (stereo not drawn)	Pol eta inh-1 28µM, Pol beta inh 13µM, Pol iota inh inconclusive (no result: TDP1 inh) | PGK validate inactive | Pol eta inh-2 inconclusive
CCN(C(=O)Cn1cnc2onc(-c3ccc(F)cc3)c2c1=O)c1cc(C)ccc1C	none
Cc1cccc(-c2nc3c(c(SCC(=O)N4CCOCC4)n2)Cc2c(CO)cnc(C)c2O3)c1	Pol eta inh-1 inconclusive, Pol iota inh inconclusive
Cc1nc2ccccc2c(=O)n1/N=C/c1ccc(O)c(O)c1O	Pol eta inh-1 2.8µM, Pol kappa inh-1 inconclusive, Pol beta inh 1.6µM, Pol iota inh inconclusive (no result: TDP1 inh) | Pol iota confirm 1.7 | Pol eta inh-2 2.7
C/C(=C\C=C(C#N)C#N)c1cc(C#N)c(N)o1	Pol eta inh-1 inconclusive, Pol kappa inh-1 inconclusive, Pol beta inh 8.9µM, Pol iota inh inconclusive | Pol iota confirm inconclusive | Pol eta inh-2 43
CCCc1cc(=O)n(-c2nc3ccccc3s2)[nH]1	Pol beta inh inconclusive, Pol iota inh inconclusive (no result: TDP1 inh)
COc1cccc2c1C(=O)c1c(O)c3c(c(O)c1C2=O)CC(O)(C(C)=O)CC3OC1CC(O)C(O)C(C)O1 (stereo not drawn)	Pol eta inh-1 25µM, Pol kappa inh-1 inconclusive, Pol iota inh 45µM (no result: TDP1 inh, Pol beta inh) | Pol iota confirm 24 | Pol kappa inh-2 75 | Pol eta inh-2 34
O=C(O)c1ccc(COc2ccc3c4c(c(=O)oc3c2)CCC4)o1	Pol eta inh-1 7.94µM, Pol kappa inh-1 inconclusive, Pol beta inh 35.5µM, Pol iota inh inconclusive (no result: TDP1 inh) | PGK validate 18.3µM | Pol eta inh-2 26.9
CC(Sc1nnc(-c2cccs2)n1-c1ccccc1)C(=O)NCc1ccco1 (stereo not drawn)	Pol eta inh-1 inconclusive
Cc1cc(/C=C2\SC(=S)NC2=O)c(C)n1C	Pol eta inh-1 28µM, Pol kappa inh-1 79µM, Pol beta inh 40µM, Pol iota inh inconclusive | Pol iota confirm 67 | Pol kappa inh-2 17 | Pol eta inh-2 38
N=C(N)SCc1ccccn1	none
O=C(N/N=C/c1ccc(O)cc1O)C(=O)N/N=C/c1ccc(O)cc1O	Pol beta inh inconclusive, Pol iota inh inconclusive (no result: TDP1 inh) | Pol iota confirm 9.5 | Pol eta inh-2 17
CCOC(=O)CN(C(=O)c1snc(C(N)=O)c1N)C(C(=O)NC1CCCCC1)c1ccc(F)cc1 (stereo not drawn)	Pol eta inh-1 35.5µM, Pol kappa inh-1 79.4µM, Pol beta inh 20µM, Pol iota inh inconclusive (no result: TDP1 inh) | Pol iota confirm 42.3 | Pol eta inh-2 inconclusive
C[n+]1cccc2cccc([O-])c21	Pol eta inh-1 22µM, TDP1 inh 40µM, Pol kappa inh-1 inconclusive, Pol beta inh 28µM, Pol iota inh 1.6µM | Pol iota confirm 24 | GALK inh confirm 24µM | Redox cycling 12µM | HEK293 viability inactive | Pol eta inh-2 43
O=C(COC(=O)c1cc2c(s1)CCC2)Nc1ccc(F)cc1	Pol eta inh-1 18µM, TDP1 inh 35µM, Pol kappa inh-1 32µM, Pol beta inh 8.9µM, Pol iota inh 20µM | Pol iota confirm 24 | Pol eta inh-2 24

Screening results deposited in PubChem by National Center for Advancing Translational Sciences (NCATS).
